GoLoco inh red: inhibitors of human Gai1-RGS12 GoLoco interaction (red fluorophore). P63096. Potency, µM (series often up to 61.6 µM), for inactives: at the top dose activity, negative = inhibition, most hits filed as inhibitors. AID 880. hit rate 0.44% among 230,000. Gai1:RGS12 GoLoco peptide FP, rhodamine, 10 min; active = well fitted inhibition curve with a large enough effect, not every such curve was filed as active; inactive = no such curve, though single readings can be large or run the other way; note: potency is the fitted concentration of half-maximal effect; nearly all actives have a fitted effect of over 30% in size
NPSR antagonist: blocks cAMP signaling of the human neuropeptide S receptor; Q6W5P4; CHO-NPSR cells, cAMP TR-FRET, antagonist mode; Potency, µM (top dose mostly 38.3 µM), inactives show top-dose activity change, negative = inhibition, most hits filed as inhibitors; hit rate 1% among 220,000; active = well fitted curve in the direction sought with a large enough effect; inconclusive = small, poorly fitted or top-dose-only effect, or another doubt; inactive = no such curve, though single readings can be large; an effect the other way counts as inactive or inconclusive; note: potency is the fitted concentration of half-maximal effect; nearly all actives have a fitted effect of over 50% in size
JMJD2E inh: blocks human JMJD2E demethylase activity | JMJD2E catalytic domain, FDH-coupled NADH fluorescence (FDH is formaldehyde dehydrogenase) | Potency, µM (top dose mostly 57.1 µM), for inactives: at the top dose activity change, negative = inhibition, hits mostly inhibitors | hit rate 1.6% among 230,000;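 note: potency is the fitted concentration of half-maximal effect; 0% = wells with enzyme and -100% = buffer wells without enzyme; nearly all actives have a fitted effect of over 50% in size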
FBPA coupling cs: inhibits coupling enzyme system, counter-screen for aldolase hits | hit rate 0.67% among 290,000 | coupling enzyme system counterscreen, AmpLite Red fluorescence | activity change, negative = inhibition, % at 58.2 µM, hits read low; in the data active = activity change below about -30%
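Coupling enzymes only (glyceraldehyde-3-phosphate) + compound, at 57.5 uM final, 10 min RT; add substrate/coupling/AmpLite Red mix, 20 min RT; fluorescence ex 525/em 598 nm. Actives flag coupling-system interference.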
ALDH1A1 block: ALDH1A1 (human) enzyme inhibition; Potency, µM (doses to about 75.3 µM), for the others: at the highest dose activity, negative = inhibition, actives largely listed as inhibitors; Purified ALDH1A1, NADH fluorescence, propionaldehyde substrate; P00352; hit rate 7.3% among 220,000;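 note: potency is the fitted concentration of half-maximal effect; plate controls were no enzyme wells and a reference inhibitor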
Target sequence (P00352 whole entry, looked up): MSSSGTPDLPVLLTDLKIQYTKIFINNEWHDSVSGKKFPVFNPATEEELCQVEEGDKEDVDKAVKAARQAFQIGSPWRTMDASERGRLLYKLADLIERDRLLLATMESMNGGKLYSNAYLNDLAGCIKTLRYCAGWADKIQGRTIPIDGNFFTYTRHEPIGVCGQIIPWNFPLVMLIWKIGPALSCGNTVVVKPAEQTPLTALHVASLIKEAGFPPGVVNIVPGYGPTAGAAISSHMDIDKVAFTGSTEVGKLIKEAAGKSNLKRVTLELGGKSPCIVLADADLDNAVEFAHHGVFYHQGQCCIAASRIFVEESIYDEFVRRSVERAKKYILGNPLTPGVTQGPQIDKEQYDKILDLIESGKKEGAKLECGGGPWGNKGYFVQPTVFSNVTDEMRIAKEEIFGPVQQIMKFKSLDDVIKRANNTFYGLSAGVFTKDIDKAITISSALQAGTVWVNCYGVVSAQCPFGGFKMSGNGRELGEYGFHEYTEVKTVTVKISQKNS
Sfp inh: Sfp phosphopantetheinyl transferase inhibition; Biochemical Sfp PPTase activity, qHTS; Potency, µM, for inactives: largest response in the series, negative = inhibition, usual class: inhibitors; Q9F4F7; hit rate 3.5% among 310,000; active = well fitted curve in the direction sought with a large enough effect; inconclusive = small, poorly fitted or top-dose-only effect, or another doubt; inactive = no such curve, though single readings can be large; an effect the other way counts as inactive or inconclusive;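 note: the enzyme is Sfp with the accession as filed and its product quenches rhodamine fluorescence; potency is the fitted concentration of half-maximal effect; 0% = enzyme reaction without inhibitor and -100% = no enzyme wells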
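With Hepes-Na pH 7.6 buffer containing 10 mM MgCl2, Sfp (15 nM) modified BHQ-2-YbbR (12.5 uM) using rhodamine-CoA (5 uM). Two reads 30 minutes apart at 525/598 nm yielded each well's rate.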
* hit, by the source's call; ? = inconclusive; . = not tested or not shown; [ ] = another dose, or the depositor's remark. Compounds with a hit are over-represented: about 8.5% of the library has one in this group of screens. Unless noted, calls come from the whole dose curve; as a rule, active = well fitted inhibition curve with a large enough effect (not every such curve was filed as active); inconclusive = small, poorly fitted or top-dose-only effect, or another doubt; inactive = no such curve, though single readings can be large or run the other way. Unless noted, % is set by controls: 0 for no effect and ±100 for the full control effect.

SMILES | GoLoco inh red | NPSR antagonist | JMJD2E inh | FBPA coupling cs | ALDH1A1 block | Sfp inh
O=C(c1ccco1)N1CCN(C(=O)C(Sc2ccccc2)c2ccccc2)CC1 (stereo not drawn) | 15.4% | -8.8%[46.1 µM] | 9.7% | 13.9 | 14.1µM* | -5.7%
CSCC[C@H](NC(=O)[C@H](Cc1ccccc1)n1c(=O)[nH]c2ccccc2c1=O)C(=O)N1CCC(C(=O)O)CC1 | . | . | . | 0.8 | . | 15.5%
CC(C)OCC(O)CCc1n[nH]c(=S)n1-c1ccccc1 (stereo not drawn) | -11.2% | 18.9% | 2.8% | 0.6 | 1.8% | 79.4µM*
CC(=O)Nc1cc2nc(C)n(Cc3ccc([N+](=O)[O-])cc3)c2nc1C | . | . | . | -0.5 | . | 2.9%
COc1ccc(CNC(=O)CCS(=O)(=O)c2ccc3c(c2)NC(=O)CS3)cc1 | . | . | . | -0.9 | . | 9.8%
Cc1sc(N)c(C(=O)c2ccccc2)c1C | 24.2% | -3.3% | -9.1% | 1.4 | ? | 15.8µM*
Cc1ccc(C2NC(=O)c3sc(=S)n(-c4ccccc4)c3N2)cc1 (stereo not drawn) | 7.6% | 25.1% | -2.3% | 2.7 | ? | 39.8µM*
Cn1c(=O)c2c(nc(SCC(=O)c3ccccc3F)n2C)n(C)c1=O | -16.4% | 18.2% | 0.5% | 1.9 | 17.8µM* | 1.0%
Cc1cccc(NC(=O)CN2CCN(CC(=O)Nc3cccc(C)c3)CC2)c1 | -6.4% | -17.0%[46.1 µM] | -3.5% | 0.5 | 20µM* | 19.7%
COc1c(O)cc2c(c1O)[C@@H]1O[C@@H](CO)[C@@H](O)[C@@H](O)[C@@H]1OC2=O | -2.1%[21.6 µM] | . | 1.4%[25.5 µM] | 1.4 | -6.4%[20.9 µM] | -2.5%
O=C(Nc1ccccc1)N1CC[C@@]2(CCCN(C(=O)c3cnccn3)C2)C1 | 6.0% | . | . | -2.4 | 12.2% | -2.2%
NC(=O)/N=N/C(N)=O | -25.5% | . | . | . | 0.447µM* | .
COC(=O)c1ccc(CN2CCN(CC=C(C)C)C(CCO)C2)cc1 (stereo not drawn) | 4.6% | -10.3% | -5.3% | 12.3 | 20µM* | 13.7%
CCCC(C(=O)NC1CCCC1)N(CC1CCCO1)C(=O)CNS(=O)(=O)c1ccccc1 (stereo not drawn) | . | . | . | -0.3 | . | -11.3%
O=[N+]([O-])c1ccccc1NCCNS(=O)(=O)c1ccc(Cl)cc1 | 5.0% | 1.2% | -2.0% | -6.5 | ? | -2.4%
NC1=NC(=O)CC(C(=O)NCCc2ccccc2)S1 (stereo not drawn) | -1.5% | 3.2%[46.1 µM] | 7.6% | 2.8 | 12.6µM* | 16.6%
COc1cc([N+](=O)[O-])ccc1NC(=S)Nc1cc(C(=O)OC(C)C)cc(C(=O)OC(C)C)c1 | 1.0% | -37.8% | ? | 2.4 | ? | 21.4%
CCn1c(C)cc(/C=C2\NC(=O)N(CC(=O)Nc3cccc(C)c3)C2=O)c1C | 20.7% | 7.9%[46.1 µM] | ? | 3.4 | ? | -5.5%
CCCCSc1nnc(-c2ccccc2N)c(=O)[nH]1 | . | -9.6%[46.1 µM] | ? | 5.1 | 1.58µM* | 16.6%
Cc1cccn2c(=O)c(/C=C(\C#N)C(=O)NCc3ccco3)c(N3CCCC(C)C3)nc12 (stereo not drawn) | 19.3% | -23.2%[46.1 µM] | ? | 2.2 | 25.1µM* | -3.1%
CCOC(=O)CSc1nnc(-c2ccoc2C)n1-c1ccc(C)cc1 | 6.3% | -15.4%[46.1 µM] | -10.4% | 3.4 | 3.6% | 15.0%
OCC1=C[C@@H](O)[C@@H]2C=CO[C@@H](OC3O[C@H](CO)[C@@H](O)[C@H](O)[C@H]3O)[C@H]12 (stereo partly drawn) | . | . | . | 1.1 | . | 5.5%
Cc1nc(SCC(=O)Nc2ccccc2C(F)(F)F)c(C#N)c(C)c1CC(=O)c1ccc(Br)cc1 | 8.9% | 10µM* | -26.0% | 7.4 | -10.8% | 4.4%
CC1=NC(=O)C(N=Nc2cccc(O)c2)N1c1ccccc1 (stereo not drawn) | 15.8µM* | -5.0%[46.1 µM] | -8.5% | -2.0 | 4.7% | -7.0%
N#CC1=C(N)SC(N)=C(C#N)C1CCC1CCCCC1 | 94.2% | -1.4%[46.1 µM] | ? | 2.6 | 14.1µM* | ?
SMILES | GoLoco inh red | NPSR antagonist | JMJD2E inh | FBPA coupling cs | ALDH1A1 block | Sfp inh
O=C1NC(=S)S/C1=C1\Sc2ccccc2N1CCCS(=O)(=O)O | -9.6% | -11.4%[46.1 µM] | -7.3% | 8.2 | 25.1µM* | 25.1µM*
O=C(O)C1C2CCC(O2)C1C(=O)NCc1ccc(Cl)cc1 (stereo not drawn) | 10.7% | 4.1% | 6.1% | 5.4 | 2.1% | 5.6%
c1ccc2c(-c3cn4ccccc4n3)c[nH]c2c1 | 11.6% | 28.7% | ? | -0.4 | ? | -6.6%
COc1ccc(/C=C/C(=O)NCC(=O)N=Nc2c(O)[nH]c3ccc([N+](=O)[O-])cc23)cc1 | . | . | . | -11.0 | . | 4.5%
COc1cccc(NC(=O)Nc2cc(C(=O)O)ccc2N2CC3CC(C2)c2cccc(=O)n2C3)c1 (stereo not drawn) | . | . | . | . | . | 3.5%
O=C(Cn1cc(S(=O)(=O)Cc2ccc([N+](=O)[O-])cc2)c2ccccc21)N1CCOCC1 | . | . | . | . | . | 39.8µM*
Nc1ccc(S(N)(=O)=O)cc1 | 3.1% | . | 2.2% | 0.1 | -7.4% | 21.3%
CCN(C(=O)CSc1nnnn1-c1ccccc1)C1CCS(=O)(=O)C1 (stereo not drawn) | 7.3% | 4.1% | -2.0% | -0.3 | ? | -0.3%
Oc1ccc(CN2CCCc3ccccc32)c2cccnc12 | -1.9% | 1.3%[46.1 µM] | 8.91µM* | -3.5 | 10µM* | -4.0%
COc1cccc(S(=O)(=O)Nc2ccc(C(=O)NCc3ccco3)cc2)c1 | -23.4% | -1.0%[46.1 µM] | -8.0% | 3.5 | 28.2µM* | -2.5%
COC(=O)c1cn(C(=O)c2ccco2)c2ccccc12 | -4.0% | -11.4%[46.1 µM] | 2.4% | -0.5 | -3.1% | -5.6%
Cc1cc(C)c2c(c1)cc(C)c1nnc(SCC(=O)Nc3ccc(S(=O)(=O)N4CCCCC4)cc3)n12 | -2.4% | 23.5% | ? | -1.3 | 20µM* | 12.2%
CN(C)S(=O)(=O)c1cccc2c1C(=O)c1ccccc1C2=O | -10.3% | 4.5% | 2.3% | -14.4 | ? | 1.3%
O=C1c2ccccc2C(Nc2cccc(C(F)(F)F)c2)N1Cc1ccco1 (stereo not drawn) | 10.6% | ? | 0.7% | 2.5 | -15.7% | 39.8µM*
CNC(=S)N/N=C(\C)c1ccc2c(c1)OCO2 | 0.7% | -26.3% | -7.3% | 3.0 | ? | 79.4µM*
CCN1CCCc2cc(CN(CCN3CCOCC3)C(=S)Nc3ccc(OC)c(Cl)c3)ccc21 | 8.1% | -41.9% | -3.9% | 0.4 | 17.8µM* | -1.6%
Cc1ccc(Cn2c(SCC(C)C)nc3c2c(=O)n(C)c(=O)n3C)cc1 | 1.4% | -27.6%[46.1 µM] | 3.1% | 0.1 | 2µM* | ?
O=C(O)/C=C/C(=O)NCCc1cccc(Cl)c1 | 4.9% | -7.6% | 10.7% | 3.7 | ? | 10.7%
